For 39 molecules, inhibition results are on record in PubChem BioAssay.

Unmarked numbers belong to inactive results. The rule behind the calls is not given here.

Pantothenate synthetase (Mycobacterium tuberculosis (strain ATCC 25618 / H37Rv)), sequence (P9WIL5 whole entry, looked up): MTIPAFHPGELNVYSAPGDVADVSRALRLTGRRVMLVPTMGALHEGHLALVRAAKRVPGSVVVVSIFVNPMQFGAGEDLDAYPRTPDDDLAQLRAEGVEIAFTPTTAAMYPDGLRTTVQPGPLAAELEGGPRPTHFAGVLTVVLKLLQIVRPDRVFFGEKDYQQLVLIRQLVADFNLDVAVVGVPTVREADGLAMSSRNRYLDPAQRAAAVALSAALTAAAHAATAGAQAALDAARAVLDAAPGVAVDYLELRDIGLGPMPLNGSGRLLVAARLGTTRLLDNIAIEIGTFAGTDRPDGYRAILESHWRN

The experiment concerns the target Pantothenate synthetase (Mycobacterium tuberculosis (strain ATCC 25618 / H37Rv)) (UniProt P9WIL5). Nature of the experiment: Recombinant Mtb pantothenate synthetase (PanC) inhibitors, coupled enzyme, confirmatory (AID 375).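 Note: 0% = full reaction with vehicle and 100% = no enzyme background.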 To be noted: coupled enzyme assay; at 10 µM, hits give high values.
Broadly, the inhibition is the relative decrease from the control value, in per cent. As for `CC(=O)Nc1ccc(NS(=O)(=O)c2ccc(Cl)c(C(=O)O)c2)cc1`, the inhibition is 1%.
For `Cc1cc(C)c2c(C)nn(C3CCCCC3)c2n1`, the inhibition is 0%.
With `O=C(NC1CCCCC1)C(c1ccco1)N(Cc1cccnc1)C(=O)C1COc2ccccc2O1` (centres undefined) the figure was 2%; with `CCn1ncc(Cl)c1C(=O)Nc1ccncc1`, 3%; with `CC1CCN(c2oc(-c3cccc4ccccc34)nc2C#N)CC1`, 0%.
With `CCOC(=O)CSc1nc(C)c(C(=O)OCC)s1` the figure was 0%; with `CCOc1ccccc1-n1c(SCC(=O)NC2CCCC2)nnc1-c1ccoc1C`, 1%.
With `COc1ccc(C(=O)Nc2ccc(S(=O)(=O)NC(C)=O)cc2)cc1` the figure was 0%.
Consider `O=C(c1cccs1)N1CCN=C1SCc1ccccc1`, for which the inhibition was 4%.
With `CCCCC(CC)CNC(=O)C1CCCN(S(=O)(=O)c2cnc[nH]2)C1` (centres undefined) the figure was 0%.
With `CCOC(=O)C1=C(C)Nc2nc(SCC(=O)OC)nn2C1c1cc(F)cc(F)c1` (centres undefined) the figure was 3%.
With `COc1cccc(-c2nc3n(n2)C(c2cccs2)C(C(=O)Nc2cccnc2)=C(C)N3)c1` (centres undefined) the figure was 0%; with `CCOC(=O)C1/C(=N\O)CC(C)(O)C(C(=O)OCC)C1c1ccc(N(C)C)cc1` (centres undefined), 0%; with `CCOC(=O)c1ccc(CNC(=O)C(Cc2c[nH]c3ccccc23)NC(C)=O)o1` (centres undefined), 3%.
For the molecule `Cc1ccc(-c2nnc(SC(C)C#N)n2N)cc1` (centres undefined), the inhibition is 3%.
With `CCOc1ccc(N2CC(C(=O)Nc3ccccc3OC)CC2=O)cc1` (centres undefined) the figure was 0%; with `CC1(C)O[C@@H]2C[C@H]3[C@@H]4C[C@H](F)C5=CC(=O)CC[C@]5(C)[C@H]4[C@@H](O)C[C@]3(C)[C@]2(C(=O)CO)O1`, 7%.
With `CCc1ccc(NC(=O)CS(=O)CC(=O)NCC2OCCc3ccccc32)cc1` (centres undefined) the figure was 0%; with `Cc1cc(C)c2c(N)c(C(=O)c3ccccc3)oc2n1`, 0%; with `CCCCCCn1c(SCCCC)nc2c1c(=O)[nH]c(=O)n2C`, 4%.
With `CN1C(=O)NC(NC(=O)C2CCCCC2)(C(F)(F)F)C1=O` (centres undefined) the figure was 0%; with `CC(C)(C)NC(=O)Cn1nnc(-c2cccs2)n1`, 5%; with `COc1cccc(NC(=O)COC(=O)c2ccco2)c1`, 0%.
For `CNc1nnc(-c2cccc(N(C)C)c2)s1`, the inhibition is 0%.
With `CC1=C(C(=O)OC(C)C)C(c2cccc(F)c2)n2ncnc2N1` (centres undefined) the figure was 2%.
With `CC(=O)N1CCN(C(C)=O)C1c1ccccc1` the figure was 2%.
With `C[C@]12C[C@H](O)[C@H]3[C@@H](CCC4=CC(=O)CC[C@@]43C)[C@@H]1CC[C@@H]2C(=O)CO` the figure was 0%; with `CC1CCc2nn(CC(=O)NCc3ccc(F)cc3)cc2C1` (centres undefined), 7%.
Take `COCCNC(=S)c1ccc(OC)cc1`: the inhibition was 5%.
For `CCOC(=O)Cc1csc(NC(=O)CN(C)S(=O)(=O)c2ccc3c(c2)CCC(=O)N3)n1`, the inhibition is 0%.
With `CSCSC1=C(C#N)C(c2ccc(Cl)cc2)C(C(C)=O)=C(C)N1` (centres undefined) the figure was 0%; with `COc1ccc(Cl)cc1-c1n[nH]c(=S)o1`, 0%; with `CCOP(=O)(c1ccc(N(C)C)cc1)C(O)c1c(Cl)cccc1Cl` (centres undefined), 0%.
Regarding `COC(=O)c1[nH]c2cc(OC)ccc2c1NC(=O)CN1CCOCC1`, the inhibition was 0%.
With `Cc1ccc(-c2nc3ccccc3[nH]2)s1` the figure was 0%; with `COCCn1cc(C(=O)NCCCN2CCC(C)CC2)c2c3ccccc3n(C)c2c1=O`, 2%.
With `COC(=O)c1ccccc1NC(=O)C12CCC(C)(C(=O)O1)C2(C)C` (centres undefined) the figure was 0%; with `CC(=O)N1CCN=C1SCc1ccc(Br)cc1`, 4%.
With `Cc1ccc(CS(=O)(=O)CCC(=O)NCC2CCCO2)cc1` (centres undefined) the figure was 0%.
